Test results from PubChem BioAssay.
The source made the active and inactive calls.

What was measured:
[1] = binders of probe aFSTL3 on microarray, primary screen, stem cell growth factor project, biochemical, small-molecule microarray, fluorescence 635/667 (AID 1064); details: higher = more signal;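 also: measures binding of the biotinylated anti-FSTL3 antibody to printed compounds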
[2] = binders from COS7 lysate, DM2A8 probe, primary screen, torsin A project, cell lysate, small-molecule microarray, fluorescence 635/667 (AID 1065); details: higher = more signal, COS7 lysate expressing mutant human TOR1A
[3] = binders of probe aFGF2 on microarray, primary screen, stem cell growth factor project, biochemical, small-molecule microarray, fluorescence 635/667 (AID 1067); details: higher = more signal;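 also: measures binding of biotinylated aFGF2 protein to printed compounds on slides; z-score merges feature fluorescence and signal-to-noise across triplicate slides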
[4] = binders of probe aFGF10 on microarray, primary screen, stem cell growth factor project, biochemical, small-molecule microarray, fluorescence 635/667 (AID 1071); details: higher = more signal;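 also: score merges 667 nm spot intensity and signal to noise from triplicate slides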
[5] = target: Neurogenic locus notch homolog protein 2 (Homo sapiens) (UniProt Q04721); assay: Notch2 binders on small-molecule microarrays, primary screen, biochemical, small-molecule microarray, 635 nm fluorescence, stem cell growth factors (AID 1073); details: Notch2 binding, higher = more signal
Neurogenic locus notch homolog protein 2 (Homo sapiens), sequence (Q04721 whole entry, looked up, canonical isoform): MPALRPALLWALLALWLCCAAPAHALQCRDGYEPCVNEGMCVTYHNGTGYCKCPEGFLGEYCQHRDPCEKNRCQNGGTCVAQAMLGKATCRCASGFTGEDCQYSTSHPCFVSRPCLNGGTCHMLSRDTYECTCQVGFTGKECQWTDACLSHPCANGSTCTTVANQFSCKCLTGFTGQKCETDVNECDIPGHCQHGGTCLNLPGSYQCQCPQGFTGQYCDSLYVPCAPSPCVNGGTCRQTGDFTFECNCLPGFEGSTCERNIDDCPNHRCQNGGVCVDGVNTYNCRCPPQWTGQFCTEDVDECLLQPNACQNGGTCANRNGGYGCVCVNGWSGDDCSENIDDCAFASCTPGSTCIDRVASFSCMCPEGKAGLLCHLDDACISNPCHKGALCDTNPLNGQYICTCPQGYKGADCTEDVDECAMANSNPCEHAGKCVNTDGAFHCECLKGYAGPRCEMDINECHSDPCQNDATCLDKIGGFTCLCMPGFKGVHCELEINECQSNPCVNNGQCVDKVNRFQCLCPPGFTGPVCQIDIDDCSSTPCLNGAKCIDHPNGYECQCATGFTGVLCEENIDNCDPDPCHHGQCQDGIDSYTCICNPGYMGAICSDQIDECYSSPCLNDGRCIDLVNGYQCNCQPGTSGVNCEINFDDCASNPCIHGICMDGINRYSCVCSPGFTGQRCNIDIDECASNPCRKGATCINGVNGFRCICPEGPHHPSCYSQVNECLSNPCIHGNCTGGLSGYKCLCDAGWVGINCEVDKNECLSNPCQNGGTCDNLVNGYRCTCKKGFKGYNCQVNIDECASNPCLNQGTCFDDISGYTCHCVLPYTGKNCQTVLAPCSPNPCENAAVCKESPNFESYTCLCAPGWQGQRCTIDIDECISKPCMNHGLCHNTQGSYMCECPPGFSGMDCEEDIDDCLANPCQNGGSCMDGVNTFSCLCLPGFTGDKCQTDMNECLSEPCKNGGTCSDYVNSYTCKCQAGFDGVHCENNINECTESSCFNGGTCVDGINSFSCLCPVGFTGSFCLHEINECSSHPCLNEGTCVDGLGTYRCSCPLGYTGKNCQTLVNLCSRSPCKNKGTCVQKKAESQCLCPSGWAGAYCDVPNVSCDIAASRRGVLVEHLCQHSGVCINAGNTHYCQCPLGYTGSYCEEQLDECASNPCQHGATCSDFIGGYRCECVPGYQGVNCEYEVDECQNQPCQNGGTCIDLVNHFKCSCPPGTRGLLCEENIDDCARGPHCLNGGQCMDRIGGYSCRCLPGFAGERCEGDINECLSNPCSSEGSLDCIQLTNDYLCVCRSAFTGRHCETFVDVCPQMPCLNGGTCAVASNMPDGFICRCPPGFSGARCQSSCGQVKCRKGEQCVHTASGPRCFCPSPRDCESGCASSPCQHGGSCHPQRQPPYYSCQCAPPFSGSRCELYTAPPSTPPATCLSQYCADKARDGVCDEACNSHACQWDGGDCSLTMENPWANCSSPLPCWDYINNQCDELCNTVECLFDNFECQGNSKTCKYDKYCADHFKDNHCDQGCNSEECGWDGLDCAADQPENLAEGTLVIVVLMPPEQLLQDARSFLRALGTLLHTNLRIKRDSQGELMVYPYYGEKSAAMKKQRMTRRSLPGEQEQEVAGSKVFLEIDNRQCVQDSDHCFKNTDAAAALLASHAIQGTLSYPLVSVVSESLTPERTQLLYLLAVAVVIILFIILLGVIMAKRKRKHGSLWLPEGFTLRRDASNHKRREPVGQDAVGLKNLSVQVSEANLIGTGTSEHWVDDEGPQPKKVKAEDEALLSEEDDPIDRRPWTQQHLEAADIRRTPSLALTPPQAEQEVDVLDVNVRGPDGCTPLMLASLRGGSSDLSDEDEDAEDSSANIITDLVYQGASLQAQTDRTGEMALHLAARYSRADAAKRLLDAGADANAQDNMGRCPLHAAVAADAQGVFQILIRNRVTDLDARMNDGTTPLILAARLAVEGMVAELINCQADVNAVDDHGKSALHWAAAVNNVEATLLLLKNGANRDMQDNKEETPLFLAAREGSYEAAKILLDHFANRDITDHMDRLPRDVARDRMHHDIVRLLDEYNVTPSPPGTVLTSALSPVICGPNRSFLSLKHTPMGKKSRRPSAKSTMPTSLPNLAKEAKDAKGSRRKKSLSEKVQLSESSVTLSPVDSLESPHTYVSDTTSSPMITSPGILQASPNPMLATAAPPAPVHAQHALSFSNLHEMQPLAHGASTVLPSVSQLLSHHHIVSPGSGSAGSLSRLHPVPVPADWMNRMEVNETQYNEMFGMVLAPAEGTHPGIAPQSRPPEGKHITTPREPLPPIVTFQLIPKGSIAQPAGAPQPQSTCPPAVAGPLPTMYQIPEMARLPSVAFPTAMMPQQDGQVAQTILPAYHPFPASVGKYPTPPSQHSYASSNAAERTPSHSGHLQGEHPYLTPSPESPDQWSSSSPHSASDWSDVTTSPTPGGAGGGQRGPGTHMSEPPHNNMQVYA

[6] = target: Pro-neuregulin-1, membrane-bound isoform (Homo sapiens) (UniProt Q02297); assay: NRG1 binders on small-molecule microarrays, primary screen, psychiatric disease protein project, biochemical, small-molecule microarray, fluorescence 635/667 (AID 1075); details: NRG1 binding, 635 nm fluorescence, higher = more signal;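 also: score combines 667 nm spot fluorescence with signal to noise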
Pro-neuregulin-1, membrane-bound isoform (Homo sapiens), sequence (Q02297 whole entry, looked up, the tested form may be a part, canonical isoform): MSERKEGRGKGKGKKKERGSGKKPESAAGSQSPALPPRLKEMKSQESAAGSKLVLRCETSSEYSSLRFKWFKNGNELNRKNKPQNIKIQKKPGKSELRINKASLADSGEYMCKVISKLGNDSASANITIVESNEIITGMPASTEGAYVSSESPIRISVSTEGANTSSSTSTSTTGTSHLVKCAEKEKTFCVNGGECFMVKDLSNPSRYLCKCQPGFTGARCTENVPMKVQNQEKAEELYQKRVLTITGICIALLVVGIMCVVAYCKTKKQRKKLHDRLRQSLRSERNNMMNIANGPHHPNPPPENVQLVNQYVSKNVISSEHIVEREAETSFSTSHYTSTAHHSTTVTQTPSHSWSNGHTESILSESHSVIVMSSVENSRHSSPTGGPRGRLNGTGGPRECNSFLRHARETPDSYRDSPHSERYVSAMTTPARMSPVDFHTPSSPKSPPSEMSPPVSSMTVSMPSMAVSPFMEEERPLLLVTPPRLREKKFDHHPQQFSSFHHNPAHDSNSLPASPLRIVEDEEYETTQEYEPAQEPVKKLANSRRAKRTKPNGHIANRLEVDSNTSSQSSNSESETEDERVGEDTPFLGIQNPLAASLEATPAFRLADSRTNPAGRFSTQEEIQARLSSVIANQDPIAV

[7] = tested on: Neuregulin-1 EGF-like domain; assay: binders of neuregulin-1 EGF-like domain, primary screen, biochemical, small-molecule microarray, 635 nm fluorescence (AID 1081); details: small-molecule microarray binding, higher = more signal;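 also: binding of the protein to compounds printed on small-molecule microarray slides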
[8] = FRG1 promoter luciferase signal modulators, primary screen, FRG1 inhibition for FSHD, cell-based, C2C12 myotubes, firefly/Renilla luciferase, luminescence (AID 1084); details: higher = more signal, called active from +8 up or from −8 down
[9] = binders of probe aFST on microarray, primary screen, stem cell growth factor project, biochemical, small-molecule microarray, fluorescence 635/667 (AID 1086); details: higher = more signal;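 also: score merges 667 nm fluorescence with signal-to-noise of each printed compound spot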
[10] = binders of probe aHhip on microarray, primary screen, stem cell growth factor project, biochemical, small-molecule microarray, fluorescence 635/667 (AID 1087); details: higher = more signal;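 also: score merges spot fluorescence at 667nm with spot signal to noise ratio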
[11] = tested on: PRMT1 (protein arginine N-methyltransferase 1); assay: PRMT1 binders on small-molecule microarrays, primary screen, biochemical, small-molecule microarray, 635 nm fluorescence (AID 1088); details: small-molecule microarray binding, higher = more signal;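 also: binding of Prmt1 protein to compounds spotted on small-molecule microarray slides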
[12] = yeast growth modulation, basal conditions, primary screen, YJM789 clinical isolate, OD600, 24 h (AID 1089);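 also: growth of clinical yeast isolate S. cerevisiae YJM 789 seeded 1000 cells per well; test concentration not given here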; details: S. cerevisiae YJM789 growth, higher = more signal, called active from +8 up or from −8 down
[13] = fission yeast growth modulation, primary screen, strain 972, OD600, 24 h, no modulator (AID 1090);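 also: basal condition with compound alone and no growth modifier present; test concentration not given here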; details: S. pombe 972 growth, higher = more signal, called active from +8 up or from −8 down
[14] = S. cerevisiae growth modulation with rapamycin, primary screen, strain BY4716, OD600, 96 h (AID 1091); details: higher = more signal, called active from +8 up or from −8 down; also: test concentration not given here
[15] = target: Torsin-1A-interacting protein 2 (Homo sapiens) (UniProt Q8NFQ8); assay: LULL1 binders on small-molecule microarray, primary screen, cell lysate, human LULL1 lysate, 635/667 nm fluorescence (AID 1092); details: hLULL1 lysate binding, 635 nm fluorescence, higher = more signal;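 also: probe is lysate of COS7 cells overexpressing human LULL1; score merges per-feature 667 nm fluorescence with signal-to-noise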
Torsin-1A-interacting protein 2 (Homo sapiens), sequence (Q8NFQ8 whole entry, looked up): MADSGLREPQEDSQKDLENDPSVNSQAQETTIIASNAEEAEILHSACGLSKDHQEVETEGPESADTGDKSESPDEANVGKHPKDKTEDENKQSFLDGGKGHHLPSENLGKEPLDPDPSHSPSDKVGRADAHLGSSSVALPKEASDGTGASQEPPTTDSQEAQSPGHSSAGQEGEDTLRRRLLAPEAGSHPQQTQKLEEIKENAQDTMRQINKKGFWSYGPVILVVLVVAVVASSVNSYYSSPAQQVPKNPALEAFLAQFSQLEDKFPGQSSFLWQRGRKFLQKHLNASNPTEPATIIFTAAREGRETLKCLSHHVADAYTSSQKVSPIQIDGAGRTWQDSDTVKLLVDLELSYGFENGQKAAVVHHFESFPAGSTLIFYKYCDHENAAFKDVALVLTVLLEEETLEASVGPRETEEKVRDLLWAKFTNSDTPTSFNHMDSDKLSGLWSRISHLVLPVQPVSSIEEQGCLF

[16] = E. coli growth modulation, two-sided OD650, primary screen, E. coli filamentation project, strain DRC41, 24 h (AID 1093); details: OD650, 24 h, higher = more signal, called active from +8 up or from −8 down;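 also: MC1000 strain lacking acrAB efflux and sulA so SOS filamentation is blocked; test concentration not given here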
[17] = small-molecule microarray binders of probe aLefty2, primary screen, biochemical, biotinylated probe, 635/667 nm fluorescence (AID 1094); details: higher = more signal;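 also: score merges spot fluorescence near 667 nm with spot signal-to-noise ratio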
[18] = tested on: Noggin (protein binding on small-molecule microarray); assay: Noggin binders on small-molecule microarray, primary screen, biochemical, 635/667 nm fluorescence (AID 1095); details: 635 nm fluorescence, higher = more signal;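 also: score merges 667 nm feature fluorescence with signal to noise over triplicate slides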
[19] = target: Neurogenic locus notch homolog protein 3 (Homo sapiens) (UniProt Q9UM47); assay: NOTCH3 binders on small-molecule microarray, primary screen, biochemical, 635/667 nm fluorescence (AID 1096); details: NOTCH3 binding, 635 nm fluorescence, higher = more signal
[20] = small-molecule microarray binders of probe aEGFR, primary screen, biochemical, biotinylated probe, 635/667 nm fluorescence (AID 1097); details: higher = more signal;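 also: probe is a biotinylated anti-EGFR antibody binding compounds printed on slides; score combines fluorescence near 667 nm and signal to noise of each spot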

Compound | composite z-score [1] | composite z-score [2] | composite z-score [3] | composite z-score [4] | composite z-score [5] | composite z-score [6] | composite z-score [7] | z-score [8] | composite z-score [9] | composite z-score [10] | composite z-score [11] | z-score [12] | z-score [13] | z-score [14] | composite z-score [15] | z-score [16] | composite z-score [17] | composite z-score [18] | composite z-score [19] | composite z-score [20]
Cc1ccc(S(=O)(=O)N[C@H]2COC(=O)CC=C[C@H](C)[C@@H](NS(=O)(=O)c3ccc(C)cc3)COC(=O)CC=C[C@@H]2C)cc1 | -0.546 | 0.391 | 0.16 | 0.395 | 0.434 | -0.107 | 0.0446 | 1.41 (inactive) | -0.118 | 0.166 | 0.405 | -0.293 (inactive) | 0.518 (inactive) | 0.0667 (inactive) | 0.247 | 0.0401 (inactive) | -0.126 | 0.601 | 0.321 | -0.068
CCCNC(=O)OC[C@H]1O[C@H](CCON=C(C)C)C=C[C@@H]1Oc1ccc(OC)cc1 | 0.0684 | -0.152 | -0.0598 | 0.332 | -0.482 | 0.0871 | -0.327 | 0.534 (inactive) | 0.139 | -0.226 | 0.612 | -0.578 (inactive) | -5.54 (inactive) | 0.0158 (inactive) | 0.876 | 0.964 (inactive) | 0.0472 | 0.422 | -0.216 | -0.0581
CC1O[C@H]2C3=C(C(=O)[C@@H]4O[C@@H]4[C@H]3O)[C@@H]1C1[C@@H](C)OC=C3[C@H](O)C4O[C@@H]4C(=NOCc4ccccc4)[C@]312 (stereo not given in full) | -0.379 | -0.488 | -0.166 | 0.0246 | 0.112 | -0.505 | -0.0339 | -1.15 (inactive) | -0.123 | -0.216 | -0.543 | 0.247 (inactive) | -0.602 (inactive) | 0.089 (inactive) | 0.578 | -0.42 (inactive) | -0.192 | 0.521 | -0.128 | -0.148
COC(=O)[C@@H]1CC[C@H](C)[C@@H](c2ccc(C)cc2)N1C(=O)c1ccc(C=NO[C@H](C)c2cn([C@@H]3COC[C@H]3O)nn2)cc1 | -0.591 | -0.314 | -0.0459 | 0.515 | 1.14 | 0.122 | 0.972 | 0.191 (inactive) | 0.165 | -0.124 | 1.12 | 0.524 (inactive) | -0.0358 (inactive) | 0.726 (inactive) | 2.06 | 1.67 (inactive) | -0.138 | 0.258 | 1.09 | 0.212
CO[C@@H]1COC(=O)CC=C[C@@H](C)[C@@H]2C=C[C@H](O)[C@@H](COC(=O)CC=C[C@H]1C)O2 | -0.304 | 1.7 | -0.192 | -0.14 | -0.703 | -0.421 | 0.824 | -0.715 (inactive) | -0.245 | 0.0714 | 1.56 | -0.48 (inactive) | -0.636 (inactive) | -0.922 (inactive) | -0.664 | 0.713 (inactive) | -0.123 | 1.47 | 0.276 | 0.0651
O=C1[C@H]2[C@H]3[C@H](O)[C@H](O)CC(=NOC[C@@H](O)COCc4ccco4)[C@H]3CC[C@H]2C(=O)N1Cc1ccccc1 | -0.414 | 1.33 | -0.21 | 0.17 | -0.224 | -0.346 | 0.299 | 0.272 (inactive) | -0.222 | -0.132 | 0.411 | -1.14 (inactive) | -1.05 (inactive) | -1.11 (inactive) | -1.71 | -0.518 (inactive) | -0.148 | 0.594 | -0.309 | -0.0973
Cc1cc2c(nc1C)CCCCN2CC(C)ON=C[C@@H](C)[C@H](OCc1ccccc1)C(C)C (stereo not given in full) | -0.0674 | -0.777 | -0.307 | -1.05 | -1.38 | -0.317 | -0.366 | -0.154 (inactive) | -0.514 | -0.0994 | -0.766 | -0.715 (inactive) | -14.4 (active) | 0.365 (inactive) | -1.02 | 0.162 (inactive) | -0.204 | -0.913 | -1.01 | -0.3
COC(=O)CC=C[C@@H](C)[C@H](OCc1cccc(-c2ccccc2)c1)C1CCCCC1 | -0.131 | 0.0473 | -0.174 | -0.208 | 0.813 | 0.654 | 0.359 | 1.38 (inactive) | -0.48 | 0.189 | -0.526 | 1.44 (inactive) | -0.915 (inactive) | 1.45 (inactive) | -0.311 | 0.109 (inactive) | -0.321 | -0.274 | -0.395 | -0.27
CC(C)[C@@H](OCc1ccccc1)[C@H](C)C=NOC[C@@H](O)COCc1ccco1 | -0.457 | 0.84 | -0.251 | -0.416 | -1.08 | -0.417 | -0.569 | 0.887 (inactive) | -1.53 | -0.302 | -0.0832 | -1.64 (inactive) | -4.1 (inactive) | -1.15 (inactive) | -0.425 | 0.799 (inactive) | -0.364 | 0.0964 | -0.0957 | -0.357
CCOC(=O)[C@H](CC(C)C)NC(=O)CCC1CC(OC(=O)NCCc2ccc(F)cc2)CC2(CCCC(COC(=O)NCCc3ccc(Cl)cc3)O2)O1 (stereo not given in full) | -0.543 | 1 | -0.0267 | 0.491 | 0.74 | 0.0742 | 1.06 | 1.57 (inactive) | 0.197 | 0.208 | 1.26 | -0.623 (inactive) | 0.485 (inactive) | -0.518 (inactive) | 1.97 | -0.296 (inactive) | -0.0021 | 0.948 | 0.773 | -0.123
